In all, about 57,000 sequences went through this assay and about 3,500 (6.1%) were called active. No stated cut-off is given here; in the data, active = GI50 up to about 1.1 µM and inactive = higher. The entries come from a sample that favours actives as a whole. Results with a measured potency or affinity are listed apart.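 All cell lines were grown in 96-well plates and treated with compound for 48 hours. At the GI50, growth is halved.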

The subject of this test is 786-0. The test can be described thus: NCI tumour cell line growth inhibition, 48 h.
“[Bis(aminomethyl)tetramethylenesilane]dichloropaltinum(II), CHEMBL2146205” showed a GI50 of 5.78 µM.
With “[Bis(aminomethyl)diethylsilane]tetrachloroplatinum(IV), CHEMBL2146203”, the GI50 was determined as 2.18 µM.
The same measure for “[Bis(aminomethyl)tetramethylenesilane]tetrachloropaltinum(IV), CHEMBL2146189”: 3.1 µM; for CISPLATIN, CHEMBL11359: 1.1 µM; for “[Bis(aminomethyl)ethylmethylsilane]tetrachloroplatinum(IV), CHEMBL2146192”: 1.34 µM.
With “[Bis(aminomethyl)dimethylsilane]dichloroplatinum (II), CHEMBL2146201” the figure was 6.14 µM; with “[Bis(aminomethyl)pentamethylenesilane]tetrachloropaltinum(IV), CHEMBL2146204”, 1.22 µM; with “[Bis(aminomethyl)pentamethylenesilane]dichloropaltinum(II), CHEMBL2146202”, 0.916 µM.
The same measure for “[Bis(aminomethyl)dimethylsilane]tetrachloroplatinum(IV), CHEMBL2146190”: 2.12 µM.
“mu-(1,7-nanodiamine-N,N')bis-(cis-aminedichloroplatimum (II)), CHEMBL2146215”: the GI50 came to 8.73 µM.
As for “cis-Bis[[(trimethylsilyl)methyl]amino]tetrachloroplatinum(IV), CHEMBL2146191”, the GI50 turned out to be 5.71 µM.

For the origin of these results see ChEMBL document CHEMBL1201862, “PubChem BioAssay data set” (2004).
